From PubChem BioAssay AID1347426 (Functional Genomics Laboratory (NCATS/FGL), 2020) come the findings set out here.

In all, about 31,000 sequences went through this assay and about 1,400 (4.5%) were called active. This is one part of a sample in which actives are shown more often than they occur. Unmarked numbers belong to inactive results.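 How the source made its calls: active means median seed-adjusted z-score above 1 or below -1; inactive means the rest.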

A short description of this assay: Novel Modifiers of Survival Motor Neuron (SMN) Protein: Gene Identification via Genome-wide siRNA Screen.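 Further: luminescence tracks full-length SMN protein made from the SMN2 reporter.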 The note with it: HEK293T SMN2-luciferase reporter, siRNA knockdown, 72 h; actives lie on both sides. A digest of the protocol: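 Steps: spot 1 pmol siRNA, add Lipofectamine RNAiMax in serum-free DMEM, seed HEK293T SMN2–luciferase reporter cells; incubate 72 h at 37 °C; add ONE-Glo; normalize luminescence to control siRNA, log10, MAD. Candidates: |MAD| > 1.0.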
For the sequence GAGUGGACUGUGGAAGAUATT against RCOR1, the median seed-adjusted z-score was -1.13 (active).
Consider GUUCCGUACAGAUAAAGGATT against SAE1, for which the median seed-adjusted z-score is 0.831.
As to GGAUGUUAGUAAACUCUCUTT against PSMA4, the median seed-adjusted z-score is 0.
Next, GCAUGUAUCUGCUUGAUAUTT against ODC1: -1.64 (active); GAGACUGCACAACACGAUATT against TMEM11: -0.00121; GUUUUUGUCCUAGCCCAUATT against OTUD7A: -0.53.
On to CACUCGCAGUUAAUAUCAUTT against AZIN1, for which the median seed-adjusted z-score is -1.14 (active).
With ACUAGCCUGUGGAGCAAGATT against HBE1, the median seed-adjusted z-score is -0.425.
Next, CAGACAAAUUUUAACCACATT against SLC17A8: -0.332; AGCAGAAGAUGGUAGAUGATT against VIL1: 0.368; GAUAUGUAUUCAUACUAAUTT against SNX10: 0.391.
Next, GAUGAAGAAUGAUAAGUCATT against HNRNPC: -2.15 (active).
Consider CUGUUUAAGCGAUGACAAATT against CFL2, for which the median seed-adjusted z-score is -0.148.
Then GGUCUUUAUUCGGAAGCGATT against ZNF525, with 0.134.
Next, GGCAAGUAGAUAGUACAUUTT against ZNF507: -0.262; GGAUAAGGACGACCAGAUUTT against HPCAL4: 0.282; GAGUUGAAAAUGACAAUGATT against CLSTN1: 0.0811.
Next, GAGUCUGAAGGAUACUAUUTT against PGAM1: -0.234; CGUAGUAUAUUAACAAGUATT against MKKS: 1.03 (active); GGACGAGAAAAACUGCUCATT against CORIN: -0.0274.
In the case of CCAGCAGCAUGGAAGUUGUTT against HSD3B7, the median seed-adjusted z-score was -0.0819.
On to GCAAGGCUAUUAUAGAUCATT against CTNNA3, for which the median seed-adjusted z-score was 0.249.
Then CAAAGGACCCAAUAGAAUUTT against GUCY2F, with 0.188.
In the case of CCGUGCUGACCUCCAAAUATT against HBA1, the median seed-adjusted z-score is -1.03 (active).
Next, CGUGUUCCGAGAAAACGAATT against PLEKHM2: 0.593; CCAGCUUAGUUCAAUAUGATT against GABRA4: 0.549; GAAUCAAUAUAAUCUAGCATT against UBE2Q2: 0.146.
Take GCAUUUACACUGUAUAUUATT against POU4F2: the median seed-adjusted z-score is 1.46 (active).
Turning to CACCAUUGCAAACCAAAUATT against KCNQ5, the median seed-adjusted z-score is 0.0191.
Next, GAUUCAGUGUGGGAGAGUUTT against MCAT: 0; GGAACAAGAGUGGACGGAATT against PIAS3: -0.216; UGCUGACCCUAAUCCCUUATT against ETV2: 0.
Then GCUCAGCCCUUACUGUACATT against ZNF569, with 0.425.
Next, GCAUUAACCCAAUUGCUCUTT against EDNRB: 0.119.
In the case of CCACGUACCCUUCAUCAAATT against KIF11, the median seed-adjusted z-score is -0.381.
Take GCAGAAUUCUGACGAUGAUTT against LEO1: the median seed-adjusted z-score is 1.2 (active).
For the sequence GAGAAGUCGAGGCUCUUUATT against WNT6, the median seed-adjusted z-score was 0.027.
Then AGGCUGCGUUUGGACCAGATT against PAPLN, with -0.186; and CCCAGUUUCUAGUCUGCUATT against SHKBP1, with 0.345; and GAAUGCAUGUGAUCACCUATT against SF3B14, with -1.26 (active).
Turning to GGUUACAAGUGUAUAACAATT against CD59, the median seed-adjusted z-score is 0.79.
Then GGCAGUGUUUAUUUACUAUTT against RHBDL2, with 0.0701; and GAGGUUCCCUAAUUUCCAATT against HIF1AN, with -0.0315.
Then GGACAUCGCUAAACAGUUATT against TBC1D1, with -0.359; and CCUUCGAGCUGCUAUUAAUTT against TLR10, with -0.363; and CGAGGACGAUGACUGCUUATT against LRP8, with -0.547.
Then GCACUAGCAGAGUCCGAAATT against OPRK1, with -1.08 (active); and GGAAAAAUCUAAGAAGCAATT against ZC3H11A, with -0.137.
For CAACAGCGAUUGGAAUGGATT against UGDH, the median seed-adjusted z-score is 0.674.
In the case of CAACUUCCACUGUUUCCGATT against RRAGC, the median seed-adjusted z-score is -0.557.
Then CAAUAGGAUUGGUCACCAATT against PNPT1, with 0.0729; and CUACCACGCAGUCAACCUUTT against LTB4R2, with -0.26; and ACAUCGCCCUCAAACGGGATT against ACTL7A, with 1.1 (active).
Then GGACAUUGGACUAACCCAATT against EFHB, with 0.675; and GGCUUUUGCCCUAUCCAUUTT against WNK4, with 0.385.
Next, GGAUUGCUUCUGACUCCGATT against ELK3: -0.16.
As for UCAUCUUAAAGGACCGAUATT against SEC11B, the median seed-adjusted z-score is 1.04 (active).
GGAUUCUUGUUGGACUAAUTT against RHBDD1: the median seed-adjusted z-score is 0.00277.
Turning to GGCCUUUAGUUAUAAAGGATT against TIMM8A, the median seed-adjusted z-score was 0.173.
For AGAUAAAGCGAUCUAAACUTT against ASCC3, the median seed-adjusted z-score was -0.192.
Next, GGAAAAACCUUCUACCUGATT against ZNF12: -0.144.
For CCAAUGCAGUGAUUACCGUTT against HSPA1L, the median seed-adjusted z-score is -1.27 (active).
Take CCUCGACCCUGUUUCUUAUTT against ARL4D: the median seed-adjusted z-score is -0.523.
Then GGCAGAUAACUGAACGAGATT against HECW2, with 0.38; and GCAACGGGUUUGGAGUCAATT against KRT75, with 0.0773; and GCACUUACGAUGACCGGCATT against TNFAIP1, with 0.0766.
Next, GCCCAUAGAGGGUUCAGAATT against CCNT1: -0.72; GCCUUACCUGGAGAACUGATT against VPS26A: -1.55 (active).
Then CAUAGUCCUUGGACAUGUATT against TDRD9, with 0.0754.
